Experimental data: PubChem BioAssay (NCATS)
Inconclusive results are not listed. Calls of active or inactive are those of the source. Unless noted, how the calls were made is not given here.

What was measured:
[1] = qHTS Assay for Identifying Gametocytocidal Compounds (AID 743244; active means well fitted curve in the direction sought with a large enough effect; an effect the other way counts as inactive or inconclusive; further: potency means the concentration at half of the fitted maximal effect;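 on max response: on the % scale 0 is the no-effect control and ±100 the full control effect; actives lower the fluorescent signal which means gametocytes are killed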); conditions: P. falciparum 3D7 stage III-V gametocytes, alamarBlue, 72 h; max response: stronger effect = lower value
Summary of the method: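 A resazurin-based viability read-out was applied to mature P. falciparum gametocytes: 72 h compound treatment, then 24 h dye incubation, with falling fluorescence signalling gametocytocidal effect.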

[2] = qHTS profiling for inhibitors of Plasmodium falciparum (3D7) proliferation (AID 743322);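 further: infected erythrocytes exposed to compound for 72 h before lysis; 100% = DMSO vehicle wells and 0% = 0.29 µM artemisinin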; conditions: P. falciparum 3D7 proliferation; at 28.7 µM (top of the series)
Summary of the method: (§1)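 Parasite DNA was quantified by SYBR Green I fluorescence (ex 485, em 535 nm) after overnight lysis in saponin/Triton buffer at room temperature. Cultures at 0.3% parasitemia and 2.5% hematocrit were first exposed to compound for 72 h at 37 C; signals were normalised to artemisinin (0.29 uM) and vehicle wells.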

[3] = qHTS profiling for inhibitors of Plasmodium falciparum (DD2) proliferation (AID 743323); conditions: lower = more inhibition; at 28.7 µM (top of the series)
Summary of the method: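 SYBR Green fluorescence (ex 485, em 535 nm) of lysed cultures gives parasite DNA content; wells normalized to artemisinin (0.29 uM) and DMSO controls. Infected red cells: 0.3% parasitemia, 2.5% hematocrit, 72 h, 37 C.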

[4] = qHTS profiling for inhibitors of Plasmodium falciparum (HB3) proliferation (AID 743324; active means well fitted curve in the direction sought with a large enough effect; an effect the other way counts as inactive or inconclusive;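 further: 100% = DMSO vehicle wells and 0% = artemisinin-treated control wells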); conditions: Plasmodium falciparum HB3 blood-stage proliferation; at 28.7 µM (top of the series)
Summary of the method: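 SYBR Green fluorescence (485 ex/535 em) of lysed cultures, incubated overnight at room temperature in the dark, quantifies parasite DNA. Infected erythrocytes at 0.3% parasitemia and 2.5% hematocrit were exposed 72 h; values normalized to DMSO and 0.29 uM artemisinin controls.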

[5] = qHTS profiling of the MIPE4 collection as inhibitors of Plasmodium falciparum (3D7) proliferation (AID 743344);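 further: scaled between DMSO vehicle wells and 0.29 µM artemisinin as full inhibition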; conditions: P. falciparum 3D7 in erythrocytes, SYBR Green DNA fluorescence, 72 h; at 28.5 µM (top of the series) unless noted
Summary of the method: as §1

[6] = qHTS profiling of the MIPE4 collection as inhibitors of Plasmodium falciparum (DD2) proliferation (AID 743345); conditions: P. falciparum Dd2 in erythrocytes, SYBR Green DNA, 72 h; at 28.5 µM (top of the series) unless noted
Summary of the method: as §1

[7] = qHTS profiling of the MIPE4 collection as inhibitors of Plasmodium falciparum (DD2) proliferation (Rep 2) (AID 743346); conditions: P. falciparum Dd2 in erythrocytes, SYBR Green DNA, 72 h; at 28.5 µM (top of the series) unless noted
Summary of the method: as §1

[8] = qHTS profiling of the MIPE4 collection as inhibitors of Plasmodium falciparum (HB3) proliferation (AID 743347);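 further: plate controls were DMSO vehicle wells for no effect and artemisinin wells for full effect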; conditions: P. falciparum HB3 in erythrocytes, SYBR Green DNA, 72 h; at 28.5 µM (top of the series) unless noted
Summary of the method: as §1

[9] = High-throughput drug toxicity screening in the BPDCN cell line Gen2.2 (AID 1224824); conditions: Gen2.2 BPDCN cells; at 45.8 µM (top of the series) unless noted;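 further: cells exposed to compounds for 48 h before reading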
Summary of the method: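 CellTiter-Glo luminescence read after 48 h compound exposure at 37 C defines viability; percent activity set with DMSO as 100% and bortezomib (9.2 uM final) as 0%. 500 exponentially growing cells per well, RPMI plus 10% FBS.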

[10] = High-throughput drug toxicity screening in the BPDCN cell line Cal-1 (AID 1224825); conditions: Cal-1 BPDCN cell viability, qHTS; at 45.8 µM (top of the series) unless noted
Summary of the method: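 CellTiter-Glo luminescence after 48 h compound exposure; percent activity scaled with DMSO as 100% and bortezomib (9.2 uM final) as 0%. Cal-1 cells seeded at 500/well in RPMI, 10% FBS, no phenol red.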

| SMILES | Potency [1] | remaining parasite growth % (stronger effect = lower value) [2] [%] | activity, percent of control [3] [%] | remaining proliferation (% of control), lower = more inhibition [4] [%] | parasite growth, % of DMSO control [5] | parasite growth remaining, % of DMSO control (lower = more inhibition) [6] [%] | parasite growth, % of control (lower = inhibition) [7] | growth, % of control [8] | cell viability, % of control (lower = more cytotoxic) [9] | viability (% of control) [10] | max response [1] |
| --- | --- | --- | --- | --- | --- | --- | --- | --- | --- | --- | --- |
| CC1(C)OC2=C(C(=O)c3ccccc3C2=O)[C@H](NCc2ccccc2)[C@H]1O | 0.743 µM (active) | -2.33 | 0.336 | -1.28 | 6.23% | 7.16 | 6.48% | 3.94% | 12% | 8.3% |  |
| C[C@@H](Oc1cc(-c2cnn(C3CCNCC3)c2)cnc1N)c1c(Cl)ccc(F)c1Cl | 7.43 µM (active) | -1.04 | 1.46 | -2.16 | 5.26% | 5.84 | 10.7% | 2.36% | 13.2% | 3.63% |  |
| CN(c1ncccc1CNc1nc(Nc2ccc3c(c2)CC(=O)N3)ncc1C(F)(F)F)S(C)(=O)=O |  | 12.7 | 9.35 | 5.89 | 12.5% | 14.1 | 30.9% | 10.4% | 12.1% | 4.76% | 3.79% (inactive) |
| O=C(O)c1ccc2cc(-c3ccc(O)c(C45CC6CC(CC(C6)C4)C5)c3)ccc2c1 |  | 5.44 | 10.6 | -1.12 | 13.5% | 40 | 25.3% | 11.7% | 30.9% | 7.6% | 9.89% (inactive) |
| C=CC(=O)Nc1cc2c(Nc3ccc(F)c(Cl)c3)ncnc2cc1C#CC(C)(C)N1CCN(C)CC1 | 18.7 µM (active) | -1.21 | -0.164 | -0.161 | 9.4% | 8.69 | 18% | 4.67% | 6.93% | 1.87% |  |
| CC(=O)Nc1sc2c(c1-c1nc3ccccc3s1)CNC2 |  | 100 | 96.7 | 74.7 | 20.4% | 15.4 | 24% | 10.8% | 8.36% | 4.86% | 20.9% (inactive) |
| Fc1cc(-c2cccc3ncc(-c4cnn(C5CCNCC5)c4)nc23)cc(F)c1CN1CCOCC1 |  |  |  |  |  |  |  |  | 5.16% | 5.7% |  |
| CN1c2cc(O)c(N=NC(N)=O)cc2CC1S(=O)(=O)O (centres undefined) |  |  |  |  |  |  |  |  | 170% | 126% | 13% (inactive) |
| CC(C)(C)c1cnc(CSc2cnc(NC(=O)C3CCNCC3)s2)o1 | 4.18 µM (active) | 9.96 | 6.95 | 7.19 | 11.9% | 13 | 24.1% | 12.8% | 1.75% | 1.24% |  |
| c1ccc2c(CCNc3ccc(Nc4ccncc4)cc3)c[nH]c2c1 | 9.35 µM (active) | 1.57 | 6.37 | -0.777 | 11.1% | 10.6 | 6.39% | 5.7% | 5.37% | 3.61% |  |
| O=C(C=Cc1c(C(=O)O)[nH]c2cc(Cl)cc(Cl)c12)Nc1ccccc1 |  | 118 | 103 | 99.1 | 157% | 107 | 159% | 188% | 115% | 98.9% | 20.3% (inactive) |
| Clc1ccc2ncc(-c3cccc(NC4CNC4)n3)n2c1 |  | 5.93 | 12 | 6.95 | 10.6% | 24.5 | 24.4% | 3.87% | 15.7% | 4.56% | -0.805% (inactive) |
| CCCNC(=O)Nc1ccc(Oc2ncnc3cc(OC)c(OC)cc23)cc1Cl |  |  |  |  |  |  |  |  | 69.6% | 92.7% |  |
| COc1ccc(OC)c(-c2nnc3ccc(-c4ccc(OC)c(O[C@@H]5CCOC5)c4)nn23)c1 |  | -0.0314 | 0.138 | 0.357 | 5.33% | 6.53 | 16% | 8.79% | 6.73% | 3.56% | -15.7% (inactive) |
| C=CC(=O)N1CCC[C@@H](n2nc(-c3ccc(Oc4ccccc4)cc3)c3c(N)ncnc32)C1 |  |  |  |  |  |  |  |  | 43.2% | 6.59% |  |
| COC(=O)C[C@](O)(CCCC(C)(C)O)C(=O)O[C@@H]1C(OC)=C[C@]23CCCN2CCc2cc4c(cc2[C@H]13)OCO4 |  |  |  |  |  |  |  |  | 131% | 134% |  |
| Cc1cnc(-c2cnc(NCCNc3ccc(C#N)cn3)nc2-c2ccc(Cl)cc2Cl)[nH]1 |  | 89 | 90.2 | 53.7 | 34.7% |  | 40.9% | 27.2% | 229% | 38.3% | 11.2% (inactive) |
| COc1cc(=C2C=c3ccccc3=N2)[nH]c1=Cc1[nH]c(C)cc1C | 7.43 µM (active) | 2.05 | 1.12 | 1.42 | 4.63% | 7.38 | 15.9% | 5.2% | 17.7% | 3.02% |  |
| COc1cc2c(Nc3ccc(NC(=O)c4ccccc4)cc3)ncnc2cc1OCCCN1CCOCC1 |  | 2.34 | 15.5 | 3.78 | 10.3% | 21.6 | 30% | 8.34% | 4.68% | 2.4% | -17.9% (inactive) |
| Cc1cc(Nc2cc(N3CCN(C)CC3)nc(C=Cc3ccccc3)n2)n[nH]1 | 8.33 µM (active) | 0.147 | 3.11 | 0.814 | 5.15% [at 57.5 µM] |  | 8.07% [at 57.5 µM] | 2.5% [at 57.5 µM] | 9.99% [at 92.2 µM] | 3.23% [at 92.2 µM] |  |
